Experiment [1] can be described thus: qHTS assay to identify small molecule agonists of the estrogen receptor alpha (ER-alpha) signaling pathway in the presence of an antagonist - cell viability counter screen (AID 1259386).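 Further: series mostly up to about 92 µM; cells exposed to compounds for 22 h at 37 °C before the viability read; nearly all actives have a fitted effect of over 30% in size.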 The procedure, abridged:
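VM7Luc4E2, stripped-serum pre-culture 5 d; 24hr plating; +ICI-182,780 10.0nM final; cpds 15 conc, 22hr, 37C/5% CO2; CellTiter-Fluor added at 21hr, fluorescence 1hr later.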

The target in experiment [2] is Progesterone receptor (Homo sapiens) (UniProt P06401). Nature of the experiment: qHTS assay to identify small molecule agonists of the progesterone receptor (PR) signaling pathway (AID 1346784; calls by dose curve; further: nearly all actives have a fitted effect of over 30% in size; further: potency means the concentration at half of the fitted maximal effect). In outline: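 Compounds were tested for PR agonism in HEK 293T cells bearing a beta-lactamase gene under UAS control. Treatment lasted 16 hr at 37C; signal came from fluorescence of a FRET substrate.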
Background: Quantitative high-throughput screening tests each substance at several concentrations.

The target is the same in experiment [3]. Nature of the experiment: qHTS assay to identify small molecule antagonists of the progesterone receptor (PR) signaling pathway (AID 1346795; active means well fitted inhibition curve with a large enough effect in the signal ratio in the repeat runs, not every such curve was filed as active; the % refers to the signal ratio; further: potency means the concentration at half of the fitted maximal effect). In outline: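 In HEK293T cells bearing the PR-UAS-bla reporter, compound effects on promegestone-driven (1 nM) beta-lactamase expression are assessed after 16 hr using a fluorescent FRET substrate incubated 2 hr at room temperature.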

A short description of experiment [4]: qHTS assay to identify small molecule antagonists of the progesterone receptor (PR) signaling pathway - cell viability counter screen (AID 1346798). Further: series mostly up to about 92 µM; nearly all actives have a fitted effect of over 50% in size. In outline:
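Following a 4 hr attachment, PR-UAS-bla HEK293T cells in charcoal-stripped FBS medium were exposed to compounds with R5020 for 16 hr; CellTiter-Glo was added and luminescence read after 30 min at room temperature.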

The nature of experiment [5]: qHTS assay to identify small molecule agonists of the progesterone receptor (PR) signaling pathway - cell viability counter screen (AID 1346799; calls by dose curve; further: nearly all actives have a fitted effect of over 45% in size). In outline: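 Here, 3,000 PR-UAS-bla HEK293T cells per well were treated with compounds for 16 hr after a 6 hr preincubation at 37C and 5% CO2; cell viability is the CellTiter-Glo luminescence signal.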
Experiment [6] is described as follows: qHTS assay to identify small molecule agonists of the TGF-beta/Smad signaling pathway - cell viability counter screen (AID 1346829). Further: top concentration of the series differs between compounds; nearly all actives have a fitted effect of over 45% in size. In outline: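 In parallel with the Smad reporter read, viability of HEK 293T cells stably carrying SBE-bla is quantified by ATP luminescence following 5 hr compound treatment.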
Experiment [7] can be described thus: qHTS assay to identify small molecule agonists of the TGF-beta/Smad signaling pathway (AID 1346859; active means well fitted activation curve with a large enough effect in the signal ratio in the repeat runs, not every such curve was filed as active; the % refers to the signal ratio; further: series mostly up to about 77 µM). The procedure, abridged: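 Each well held 4,000 SBE-bla HEK 293T cells incubated overnight before compound addition; 5 hr later the cleavable FRET substrate went on for 2 hr at room temperature, and fluorescence was read at two emissions.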
Experiment [8] concerns the target Thyrotropin-releasing hormone receptor (Homo sapiens) (UniProt P34981). Nature of the experiment: qHTS assay to identify small molecule antagonists of the thyrotropin-releasing hormone receptor (TRHR) signaling pathway (AID 1346877; active means well fitted inhibition curve with a large enough effect in the repeat runs, not every such curve was filed as active; further: series mostly up to about 51 µM). In outline: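 Intracellular calcium fluorescence, read kinetically every second over 3 min, reports TRH-evoked signalling in HEK293 cells carrying TRHR. Test compounds were added 5 min ahead of a 1 nM TRH challenge.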

For experiment [9] the target is unchanged. Nature of the experiment: qHTS assay to identify small molecule agonists of the thyrotropin-releasing hormone receptor (TRHR) signaling pathway (AID 1346891; calls by dose curve; further: series mostly up to about 58 µM). The procedure, abridged: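 Screening of agonists relied on calcium signalling in HEK293 cells expressing human TRHR: dye loading 2 h at 37 °C preceded compound addition and a 3-min fluorescence time course.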

Experiment [10] can be described thus: Human pregnane X receptor (PXR) small molecule agonists, qHTS cell viability counter screen (AID 1346977). Further: nearly all actives have a fitted effect of over 50% in size. The procedure, abridged: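 Tox21 qHTS format; PXR-Luc HepG2, 2,000/well, charcoal-stripped FBS 5%. Cpd exposure 24hr. Read: CellTiter-Fluor fluorescence, multiplexed with luciferase.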
Experiment [11] in a line: Caspase-3/7 induction in HepG2 cells by small molecules, qHTS assay (AID 1346978). Further: nearly all actives have a fitted effect of over 15% in size. The procedure, abridged: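 Caspase-3/7 induction was measured by Caspase-Glo 3/7 luminescence (30 min, room temperature) after a 17 hr compound exposure of wild-type HepG2 cells seeded at 2,000 per well and pre-incubated 5 hr.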
Experiment [12] can be described thus: Caspase-3/7 induction in CHO-K1 cells by small molecules, qHTS assay (AID 1346980). Further: nearly all actives have a fitted effect of over 15% in size. The procedure, abridged: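 Luminescent Caspase-Glo 3/7 read (30min, room temperature) quantified apoptosis induction. Cells were wild-type CHO-K1, treated with compound for 17hr at 37 C and 5% CO2.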
Experiment [13] is described as follows: qHTS assay to identify small molecule antagonists of the TGF-beta/Smad signaling pathway - cell viability counter screen (AID 1346824). Further: nearly all actives have a fitted effect of over 50% in size. In outline: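 Cytotoxicity counter-screen run in the same wells as the beta-lactamase Smad reporter read: CellTiter-Glo luminescence after 30 min at room temperature. HEK 293T SBE-bla cells had 5 hr compound exposure at 37 C with TGF-beta1 (0.25 ng/mL stock).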

Experiment [14] can be described thus: Caspase-3/7 induction in CHO-K1 cells by small molecules, qHTS cell viability counter screen (AID 1346979). Further: nearly all actives have a fitted effect of over 35% in size. The procedure, abridged:
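CellTiter-Fluor viability check, qHTS format: wild-type CHO-K1, 16hr compound treatment, 1hr reagent incubation, fluorescence read.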

Experiment [15] in a line: Caspase-3/7 induction in HepG2 cells by small molecules, qHTS cell viability counter screen (AID 1346981). Further: series mostly up to about 92 µM; nearly all actives have a fitted effect of over 30% in size. The procedure, abridged: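 HepG2, WT, 2,000 cells/well; 5 hr pre-incubation 37 C/5% CO2; compound pin-transferred from DMSO; 16 hr exposure; CellTiter-Fluor, 1 hr; fluorescence read.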
Experiment [16] addresses Nuclear receptor subfamily 1 group I member 2 (Homo sapiens) (UniProt O75469). Nature of the experiment: Human pregnane X receptor (PXR) small molecule agonists, qHTS assay (AID 1346982). Further: nearly all actives have a fitted effect of over 35% in size. Further: potency means the concentration at half of the fitted maximal effect. The procedure, abridged:
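Luciferase signal from ONE-Glo (30 min, room temperature) measured activation of hPXR-driven CYP3A4 reporter expression in PXR-Luc HepG2 cells treated with compounds for 24 hr at 37 C.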

Experiment [17] deals with Nuclear receptor subfamily 1 group I member 2 (Rattus norvegicus) (UniProt Q9R1A7). Nature of the experiment: Rat pregnane X receptor (rPXR) activation by small molecules, qHTS assay (AID 1346983). Further: nearly all actives have a fitted effect of over 20% in size. To be noted: rPXR luciferase reporter cells, One-Glo luminescence, 24 h; max activation: hits give high values. In outline:
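Luminescent readout (One-Glo luciferase, 30 min room temperature) followed 24 hr compound treatment at 37 C of rPXR cells plated 2,000 per well and preincubated 5hr; qHTS format with compounds delivered in DMSO.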

Molecules are shown by their SMILES. Unmarked numbers belong to inactive results. Results filed as inconclusive are left out. Calls of active or inactive are those of the source. Unless noted, the call rests on the fitted dose curve; in most records, active means well fitted curve in the direction sought with a large enough effect in the repeat runs; inconclusive means weak or mixed curves; inactive means no such curve, though single readings can be large; an effect the other way counts as inactive or inconclusive.
On the % scale 0 is the no-effect control and ±100 the full control effect.

Sequence of Thyrotropin-releasing hormone receptor (Homo sapiens) (P34981 whole entry, looked up): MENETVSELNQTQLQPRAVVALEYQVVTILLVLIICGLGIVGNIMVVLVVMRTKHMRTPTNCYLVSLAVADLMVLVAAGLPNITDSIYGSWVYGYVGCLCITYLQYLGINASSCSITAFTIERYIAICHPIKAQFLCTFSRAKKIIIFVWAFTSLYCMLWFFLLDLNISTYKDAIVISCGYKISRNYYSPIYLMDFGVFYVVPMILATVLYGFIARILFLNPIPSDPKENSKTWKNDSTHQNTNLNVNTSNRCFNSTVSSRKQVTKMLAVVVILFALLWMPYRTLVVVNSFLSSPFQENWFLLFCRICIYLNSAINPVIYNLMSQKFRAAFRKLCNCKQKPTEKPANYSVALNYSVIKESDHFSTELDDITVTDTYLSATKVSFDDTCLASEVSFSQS
Sequence of Progesterone receptor (Homo sapiens) (P06401 whole entry, looked up): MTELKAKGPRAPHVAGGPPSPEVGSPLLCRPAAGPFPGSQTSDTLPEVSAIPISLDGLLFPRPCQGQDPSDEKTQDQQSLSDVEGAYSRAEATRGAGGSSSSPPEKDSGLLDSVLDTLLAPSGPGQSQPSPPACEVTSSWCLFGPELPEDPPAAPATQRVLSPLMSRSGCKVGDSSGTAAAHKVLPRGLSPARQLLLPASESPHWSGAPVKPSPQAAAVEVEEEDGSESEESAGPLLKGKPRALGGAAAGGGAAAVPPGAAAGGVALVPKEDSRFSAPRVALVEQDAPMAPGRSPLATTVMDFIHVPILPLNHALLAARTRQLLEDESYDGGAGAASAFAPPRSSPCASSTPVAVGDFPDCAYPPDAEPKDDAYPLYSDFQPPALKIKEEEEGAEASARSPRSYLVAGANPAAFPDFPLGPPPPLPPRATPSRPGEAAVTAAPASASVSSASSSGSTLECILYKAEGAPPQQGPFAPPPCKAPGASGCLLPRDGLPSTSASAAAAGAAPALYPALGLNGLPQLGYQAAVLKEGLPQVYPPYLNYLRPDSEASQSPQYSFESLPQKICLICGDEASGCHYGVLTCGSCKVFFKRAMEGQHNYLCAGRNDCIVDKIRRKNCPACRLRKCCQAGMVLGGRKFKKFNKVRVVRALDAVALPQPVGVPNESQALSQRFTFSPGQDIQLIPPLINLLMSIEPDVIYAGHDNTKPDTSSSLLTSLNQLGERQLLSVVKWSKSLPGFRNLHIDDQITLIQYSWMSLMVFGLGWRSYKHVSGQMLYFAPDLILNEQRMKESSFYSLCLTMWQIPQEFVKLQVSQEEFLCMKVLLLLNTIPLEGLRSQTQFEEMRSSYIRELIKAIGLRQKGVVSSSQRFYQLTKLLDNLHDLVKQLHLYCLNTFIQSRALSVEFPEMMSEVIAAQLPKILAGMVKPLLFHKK
Sequence of Nuclear receptor subfamily 1 group I member 2 (Homo sapiens) (O75469 whole entry, looked up): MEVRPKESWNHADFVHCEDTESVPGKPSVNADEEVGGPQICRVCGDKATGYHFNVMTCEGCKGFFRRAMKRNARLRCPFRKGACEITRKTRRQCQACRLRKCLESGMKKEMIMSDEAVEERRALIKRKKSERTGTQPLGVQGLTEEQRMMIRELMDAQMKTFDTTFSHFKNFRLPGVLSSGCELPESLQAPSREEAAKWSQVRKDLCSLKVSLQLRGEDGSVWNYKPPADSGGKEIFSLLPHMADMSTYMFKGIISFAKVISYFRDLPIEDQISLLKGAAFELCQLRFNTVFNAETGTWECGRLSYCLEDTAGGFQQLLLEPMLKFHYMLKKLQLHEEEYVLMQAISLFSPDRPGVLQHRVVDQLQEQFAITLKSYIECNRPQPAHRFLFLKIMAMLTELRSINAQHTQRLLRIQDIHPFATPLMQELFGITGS
Sequence of Nuclear receptor subfamily 1 group I member 2 (Rattus norvegicus) (Q9R1A7 whole entry, looked up): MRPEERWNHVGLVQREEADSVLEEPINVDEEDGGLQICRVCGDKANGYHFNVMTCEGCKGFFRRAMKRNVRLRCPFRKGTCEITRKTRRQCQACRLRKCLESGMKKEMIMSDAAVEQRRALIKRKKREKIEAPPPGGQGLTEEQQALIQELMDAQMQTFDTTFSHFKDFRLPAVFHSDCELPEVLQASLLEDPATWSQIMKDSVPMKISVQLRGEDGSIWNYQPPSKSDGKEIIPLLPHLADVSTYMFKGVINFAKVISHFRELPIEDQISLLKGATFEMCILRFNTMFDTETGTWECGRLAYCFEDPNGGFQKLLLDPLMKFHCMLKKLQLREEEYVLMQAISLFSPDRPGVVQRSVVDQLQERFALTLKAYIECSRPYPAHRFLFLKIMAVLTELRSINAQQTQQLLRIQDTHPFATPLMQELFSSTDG

For `COc1cc(C(C)=O)ccc1OCCCN1CCC(c2noc3cc(F)ccc23)CC1`, the Potency result in experiment [1], in experiment [2], in [3], in [4], in experiment [5] and in experiment [6] was “inactive” each time. Moreover, the Potency entry in [7], in experiment [10] and in experiment [11] was “inactive” in each case. In addition, the compound was classed as inactive in [8], in [9] and in experiment [12].

Take `CC(O)Cn1cnc2c1c(=O)n(C)c(=O)n2C` (configuration not stated): the Potency entry in experiment [1], in experiment [2], in [3], in experiment [4], in [6] and in experiment [7] was “inactive” each time. Also, the Potency result in experiment [10], in experiment [11], in [14] and in experiment [15] was “inactive” throughout. For the same compound, the outcome in experiment [13], in [8], in [9] and in experiment [12] was inactive.

For `CCCOC(=O)c1c(Cl)c(Cl)c(Cl)c(Cl)c1C(=O)OCCC`, the Potency entry in [1], in experiment [2], in [4], in experiment [5], in experiment [6] and in experiment [7] was “inactive” throughout. Moreover, the Potency entry in experiment [10] and in [11] was “inactive” in each case. The Potency in experiment [3] and in experiment [16] was 17.2 µM (active) in each case. In addition, the compound was classed as inactive in [8] and in experiment [9].

Regarding `CCOCCC(=O)OCC`, the Potency entry in experiment [1], in experiment [2], in experiment [3], in [4], in experiment [5] and in experiment [7] was “inactive” in each case. Also, the Potency result in [10], in experiment [11], in experiment [14], in experiment [15] and in experiment [16] was “inactive” throughout. The compound was called inactive in [13], in experiment [8], in [9] and in [12].

For the compound `Cc1ccc2nc(N)[nH]c(=O)c2c1Sc1ccncc1`, the Potency entry in [1], in experiment [4], in experiment [6], in [7], in experiment [10] and in experiment [11] was “inactive” each time. In addition, the Potency result in [16] was “inactive”. The outcome in experiment [13], in [8], in [9] and in experiment [12] was inactive. Besides, in [17], the max activation is -1.84%.

As for `CCN(CC)c1cccc(O)c1`, the Potency result in [1], in [2], in experiment [4], in [5], in experiment [6] and in experiment [10] was “inactive” each time. In addition, the Potency entry in experiment [11], in experiment [14] and in [15] was “inactive” in each case. Further, the compound was called inactive in experiment [13], in [8], in experiment [9] and in experiment [12]. For the same compound, in experiment [16], the Potency was 35.1 µM (active).

As to `Nc1ccc(F)cc1`, the Potency result in experiment [1], in experiment [3], in experiment [4], in [7], in experiment [10] and in experiment [11] was “inactive” each time. Besides, the Potency result in experiment [14], in experiment [15] and in experiment [16] was “inactive” in each case. Further, in [2], the Potency was 28.5 µM (active). The compound was classed as inactive in experiment [13], in experiment [8], in experiment [9] and in experiment [12].

Take `CC(=O)OCCC1CCCCC1`: the Potency entry in experiment [1], in experiment [2], in experiment [3], in experiment [4], in experiment [6] and in experiment [7] was “inactive” in each case. Besides, the Potency result in [10], in [11], in experiment [14] and in [16] was “inactive” each time. Also, the outcome in experiment [13], in [8], in experiment [9] and in [12] was inactive.

(Values after PubChem BioAssay (Tox21).)
